Measured values published in PubChem BioAssay.
Values without a mark were called inactive. Some of the results follow. The source made the active and inactive calls.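 Rule for the calls, unless noted: active = mean inhibition of the triplicate above the hit cutoff set for the earlier primary screen (cut at about 25% in these data); inactive = the rest.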

Assays:
[1] = target: Photoreceptor-specific nuclear receptor (Homo sapiens) (UniProt Q9Y5X4); assay: corepressor-releasing ligands of human NR2E3 – biochemical, TR-FRET, confirmation (AID 2379; in the data active = activation above about 20%); conditions: cell-free NR2E3 corepressor release, 5 h, at 3.98 µM, hits give high values
Chain of Photoreceptor-specific nuclear receptor (Homo sapiens) (Q9Y5X4 whole entry, looked up, the tested form may be a part): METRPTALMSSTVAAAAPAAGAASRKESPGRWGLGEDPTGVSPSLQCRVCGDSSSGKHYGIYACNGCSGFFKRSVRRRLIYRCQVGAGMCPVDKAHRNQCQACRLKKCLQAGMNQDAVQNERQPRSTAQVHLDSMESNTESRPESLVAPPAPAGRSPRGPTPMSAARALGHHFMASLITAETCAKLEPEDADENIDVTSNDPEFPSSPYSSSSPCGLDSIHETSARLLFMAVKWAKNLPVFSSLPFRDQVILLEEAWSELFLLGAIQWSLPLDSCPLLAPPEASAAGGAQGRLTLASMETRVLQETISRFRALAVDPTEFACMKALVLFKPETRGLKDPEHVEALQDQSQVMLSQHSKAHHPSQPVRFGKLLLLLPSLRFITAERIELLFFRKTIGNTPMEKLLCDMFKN

[2] = target: Peroxisome proliferator-activated receptor gamma (Homo sapiens) + Nuclear receptor corepressor 2 (Homo sapiens) (UniProt P37231+Q9Y618); assay: agonists of PPARg-NCOR2 corepressor interaction, counter-screen for NR2E3 agonist project, biochemical, TR-FRET (AID 504787; in the data active = inhibition above about 20%;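 note: 0% = DMSO vehicle and 100% = wells without protein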); conditions: TR-FRET PPARg-NCOR2 coregulator interaction, at 3.98 µM, hits give high values
Chain of Peroxisome proliferator-activated receptor gamma (Homo sapiens) + Nuclear receptor corepressor 2 (Homo sapiens) (P37231 whole entry, looked up): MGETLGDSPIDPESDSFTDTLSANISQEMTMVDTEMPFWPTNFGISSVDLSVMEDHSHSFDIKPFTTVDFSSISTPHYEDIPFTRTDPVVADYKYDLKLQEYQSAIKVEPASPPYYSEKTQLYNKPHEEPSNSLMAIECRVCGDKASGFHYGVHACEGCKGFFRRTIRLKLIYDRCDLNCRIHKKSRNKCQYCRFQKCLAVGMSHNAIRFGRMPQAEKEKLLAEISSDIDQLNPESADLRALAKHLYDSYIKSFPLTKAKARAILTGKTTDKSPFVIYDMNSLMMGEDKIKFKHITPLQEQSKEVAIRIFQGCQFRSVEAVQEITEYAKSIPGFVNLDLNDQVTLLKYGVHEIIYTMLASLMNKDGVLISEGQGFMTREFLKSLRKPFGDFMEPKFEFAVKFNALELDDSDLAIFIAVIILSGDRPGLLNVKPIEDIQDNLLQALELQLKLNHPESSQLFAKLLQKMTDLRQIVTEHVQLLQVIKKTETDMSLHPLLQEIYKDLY
Chain of Peroxisome proliferator-activated receptor gamma (Homo sapiens) + Nuclear receptor corepressor 2 (Homo sapiens) (Q9Y618 whole entry, looked up): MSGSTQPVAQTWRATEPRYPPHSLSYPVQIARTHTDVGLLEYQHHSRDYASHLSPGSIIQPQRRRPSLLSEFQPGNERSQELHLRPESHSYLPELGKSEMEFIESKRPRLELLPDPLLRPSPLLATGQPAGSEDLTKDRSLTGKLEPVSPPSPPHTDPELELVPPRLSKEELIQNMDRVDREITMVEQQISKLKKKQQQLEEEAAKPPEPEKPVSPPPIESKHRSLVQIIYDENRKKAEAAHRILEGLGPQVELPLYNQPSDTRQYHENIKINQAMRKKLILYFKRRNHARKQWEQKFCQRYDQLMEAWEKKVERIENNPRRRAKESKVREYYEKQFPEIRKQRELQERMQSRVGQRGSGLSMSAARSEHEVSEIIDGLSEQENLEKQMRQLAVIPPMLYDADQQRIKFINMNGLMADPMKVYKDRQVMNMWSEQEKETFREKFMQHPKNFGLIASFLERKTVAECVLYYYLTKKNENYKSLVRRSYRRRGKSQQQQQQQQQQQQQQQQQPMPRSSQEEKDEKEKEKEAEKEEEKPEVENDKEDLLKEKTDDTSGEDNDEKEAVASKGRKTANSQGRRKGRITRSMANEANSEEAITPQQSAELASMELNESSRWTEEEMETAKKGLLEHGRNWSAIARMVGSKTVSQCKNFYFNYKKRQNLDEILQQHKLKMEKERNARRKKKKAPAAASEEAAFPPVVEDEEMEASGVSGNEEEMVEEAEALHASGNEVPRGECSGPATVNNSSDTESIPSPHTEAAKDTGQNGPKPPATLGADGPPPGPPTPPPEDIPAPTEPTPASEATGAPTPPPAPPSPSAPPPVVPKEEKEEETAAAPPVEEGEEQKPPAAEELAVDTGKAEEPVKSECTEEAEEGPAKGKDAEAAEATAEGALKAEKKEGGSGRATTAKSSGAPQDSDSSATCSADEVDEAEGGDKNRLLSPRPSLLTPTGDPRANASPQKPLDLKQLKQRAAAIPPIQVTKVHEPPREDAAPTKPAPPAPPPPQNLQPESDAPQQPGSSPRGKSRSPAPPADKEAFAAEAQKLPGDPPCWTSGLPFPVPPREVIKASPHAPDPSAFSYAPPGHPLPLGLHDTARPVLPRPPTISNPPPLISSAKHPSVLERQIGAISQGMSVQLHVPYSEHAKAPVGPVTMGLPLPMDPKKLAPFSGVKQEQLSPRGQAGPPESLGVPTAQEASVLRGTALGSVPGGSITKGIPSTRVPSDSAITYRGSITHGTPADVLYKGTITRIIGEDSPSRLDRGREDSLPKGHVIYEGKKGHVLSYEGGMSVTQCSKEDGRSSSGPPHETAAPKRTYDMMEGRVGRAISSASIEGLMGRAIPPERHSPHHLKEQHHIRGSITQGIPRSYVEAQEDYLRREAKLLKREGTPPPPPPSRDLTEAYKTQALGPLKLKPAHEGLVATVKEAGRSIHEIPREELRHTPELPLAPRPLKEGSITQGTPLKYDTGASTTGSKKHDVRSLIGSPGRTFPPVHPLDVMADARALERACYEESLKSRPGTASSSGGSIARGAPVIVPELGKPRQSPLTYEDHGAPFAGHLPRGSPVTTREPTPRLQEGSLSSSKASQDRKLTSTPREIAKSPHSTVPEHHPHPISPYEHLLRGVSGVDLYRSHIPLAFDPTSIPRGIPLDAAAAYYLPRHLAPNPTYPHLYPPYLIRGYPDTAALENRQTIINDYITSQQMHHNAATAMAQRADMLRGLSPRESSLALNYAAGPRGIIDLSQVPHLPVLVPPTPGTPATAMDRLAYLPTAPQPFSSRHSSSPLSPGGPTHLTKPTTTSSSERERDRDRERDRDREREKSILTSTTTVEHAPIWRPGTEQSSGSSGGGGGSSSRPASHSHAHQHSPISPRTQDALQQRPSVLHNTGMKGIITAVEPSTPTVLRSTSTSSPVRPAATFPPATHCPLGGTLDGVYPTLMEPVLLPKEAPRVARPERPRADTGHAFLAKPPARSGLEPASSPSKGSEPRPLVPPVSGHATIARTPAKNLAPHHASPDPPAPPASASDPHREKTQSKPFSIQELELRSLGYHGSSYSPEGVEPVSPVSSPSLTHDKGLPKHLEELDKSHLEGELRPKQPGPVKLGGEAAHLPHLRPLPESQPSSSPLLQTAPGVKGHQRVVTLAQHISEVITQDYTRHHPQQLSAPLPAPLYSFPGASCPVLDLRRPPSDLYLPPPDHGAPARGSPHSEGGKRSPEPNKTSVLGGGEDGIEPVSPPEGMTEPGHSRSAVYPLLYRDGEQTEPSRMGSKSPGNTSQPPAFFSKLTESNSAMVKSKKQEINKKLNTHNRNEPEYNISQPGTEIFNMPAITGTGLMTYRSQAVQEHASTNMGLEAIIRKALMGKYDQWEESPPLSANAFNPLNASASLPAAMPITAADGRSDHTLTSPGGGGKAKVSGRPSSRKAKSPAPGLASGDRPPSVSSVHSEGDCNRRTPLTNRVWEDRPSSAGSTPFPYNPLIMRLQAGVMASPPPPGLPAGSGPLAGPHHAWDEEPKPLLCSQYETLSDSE

[3] = target: Oxytocin receptor (Homo sapiens) (UniProt P30559); assay: oxytocin receptor activation, retest of hits – fluorescence, CHO-OTR cells, triplicate, confirmation (AID 434963;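 active = mean activation above about 20% derived from the earlier single-dose screen, limit read from the data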;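 note: peak over minimum fluorescence ratio per well during a 100 second FLIPR read; 0% = DMSO alone and 100% = oxytocin high control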); conditions: Fluo-8 calcium fluorescence, agonist, at 3 µM, hits give high values
Chain of Oxytocin receptor (Homo sapiens) (P30559 whole entry, looked up): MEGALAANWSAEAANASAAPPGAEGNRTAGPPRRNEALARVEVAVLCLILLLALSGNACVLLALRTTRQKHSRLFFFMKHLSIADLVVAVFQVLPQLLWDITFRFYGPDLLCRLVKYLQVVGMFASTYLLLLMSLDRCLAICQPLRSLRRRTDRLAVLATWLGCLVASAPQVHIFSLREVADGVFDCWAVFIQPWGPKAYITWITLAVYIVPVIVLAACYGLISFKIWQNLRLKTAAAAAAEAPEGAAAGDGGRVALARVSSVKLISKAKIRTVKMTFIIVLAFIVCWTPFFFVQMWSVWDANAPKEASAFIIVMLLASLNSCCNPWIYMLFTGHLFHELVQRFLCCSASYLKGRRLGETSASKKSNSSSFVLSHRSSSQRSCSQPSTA

[4] = target: Vasopressin V1a receptor (Homo sapiens) (UniProt P37288); assay: activators of vasopressin V1R in CHO cells – cell-based, triplicate, fluorescence, counter-screen for OXTR agonist project (AID 434991;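 active = mean activation over triplicate exceeds the hit threshold set in the earlier primary screen, cut at about 20% in these data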;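 note: peak over basal fluorescence ratio within a 100 second read; 0% = DMSO alone and 100% = 3 nM vasopressin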); conditions: Fluo-8 calcium fluorescence, at 3 µM, hits give high values
Chain of Vasopressin V1a receptor (Homo sapiens) (P37288 whole entry, looked up): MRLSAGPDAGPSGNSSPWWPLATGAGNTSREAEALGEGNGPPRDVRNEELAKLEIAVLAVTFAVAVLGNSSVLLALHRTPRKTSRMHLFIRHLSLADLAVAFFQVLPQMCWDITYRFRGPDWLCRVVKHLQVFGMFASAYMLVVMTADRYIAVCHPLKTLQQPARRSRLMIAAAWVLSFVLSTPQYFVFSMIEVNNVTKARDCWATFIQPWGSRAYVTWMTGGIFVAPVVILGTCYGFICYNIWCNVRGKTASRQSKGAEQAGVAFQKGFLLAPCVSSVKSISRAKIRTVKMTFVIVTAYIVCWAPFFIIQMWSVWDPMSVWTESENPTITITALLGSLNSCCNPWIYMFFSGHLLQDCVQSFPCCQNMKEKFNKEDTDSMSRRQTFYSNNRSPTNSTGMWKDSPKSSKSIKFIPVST

[5] = target: Glutathione S-transferase omega-1 (Homo sapiens) (UniProt P78417); assay: recombinant GSTO1 blockers, retest – biochemical, fluorescence polarization, triplicate, counter-screen for RBBP9 inhibitor project, confirmation (AID 2176;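 active = inhibition above the primary screen's cutoff, its mean inhibition plus 3 SD, cut at about 35% in these data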;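 note: loss of polarization as inhibitors block binding of rhodamine sulfonate ester activity probe; 0% = GSTO1 with DMSO and 100% = wells lacking GSTO1 enzyme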); conditions: recombinant GSTO1, probe fluorescence polarization; at 5.96 µM; hits give high values
[6] = StAR promoter reporter inhibitors, counter-screen for LRH-1 inverse agonist project, cell-based, luminescence, high throughput (AID 651611; in the data active = inhibition above about 28%); conditions: StAR promoter luciferase reporter counterscreen, at 3.6 µM, hits give high values
[7] = target: Nuclear receptor subfamily 5 group A member 2 (Homo sapiens) (UniProt O00482); assay: NR5A2 activity suppression in reporter cells – cell-based, luminescence, confirmation (AID 651613; in the data active = inhibition above about 42%;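 note: HEK293T cells co-transfected with LRH-1 and StAR promoter luciferase reporter; 0% = vehicle wells and 100% = parental cells lacking receptor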); conditions: cell-based LRH-1 luciferase reporter, inverse agonism; at 3.6 µM; hits give high values
[8] = target: Steroidogenic factor 1 (Homo sapiens) (UniProt Q13285); assay: inverse agonism at SF1 nuclear receptor – cell-based, luminescence, high throughput, counter-screen for LRH-1 inverse agonist project (AID 651614; in the data active = inhibition above about 44%;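 note: cells cotransfected with StAR promoter reporter and SF1 expression vector; 0% = vehicle on cells with receptor and 100% = vehicle on cells lacking receptor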); conditions: cell-based SF1 luciferase reporter, at 3.6 µM, hits give high values
[9] = compounds suppressing VP16-driven luciferase signal – cell-based, luminescence, high throughput, counter-screen for LRH-1 inverse agonist project (AID 651615; in the data active = inhibition above about 33%); conditions: Gal4-VP16 luciferase reporter cells, at 3.6 µM, hits give high values
[10] = target: Nuclear receptor coactivator 1 (Homo sapiens) (UniProt Q15788); assay: NCOA1 GAL4-fusion reporter inhibition – cell-based, luminescence, quadruplicate, confirmation (AID 588820;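 active = mean inhibition above 46.68%, the untreated control wells mean plus 3 SD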;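 note: 0% = DMSO wells and 100% = gossypol 36 µM treated wells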); conditions: HEK293 GAL4-SRC1 luciferase reporter, at 3.6 µM, hits give high values
[11] = repression of VP16-driven luciferase reporter – cell-based, luminescence, high throughput, counter-screen for SRC1 inhibitor project (AID 588824; in the data active = inhibition above about 25%); conditions: cell-based VP16 transactivation luciferase luminescence; at 3.6 µM; hits give high values
[12] = target: Photoreceptor-specific nuclear receptor (Homo sapiens) (UniProt Q9Y5X4); assay: retest of NR2E3-NCOR disrupting agonists – cell-based, luminescence, CHO-S two-hybrid, confirmation (AID 624378;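 active = average inhibition above a cutoff equal to the mean inhibition of all tested compounds plus one SD, cut at about 70% in these data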;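 note: 0% = DMSO in NR2E3 cells and 100% = DMSO in cells lacking NR2E3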); conditions: CHO-S mammalian two-hybrid NR2E3-NCOR, luciferase luminescence; at 3.98 µM; hits give high values
[13] = nonselective effects on VP16 transactivation – cell-based, luminescence, CHO-S, high throughput, counter-screen for NR2E3 agonist project, confirmation (AID 624379;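 active = mean inhibition above a cutoff equal to the average over all tested compounds plus one standard deviation, cut at about 70% in these data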;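 note: luciferase from a UAS reporter driven by GAL4-VP16 transactivation; 0% = DMSO with VP16-transfected cells and 100% = DMSO with cells lacking VP16; higher means less reporter light so more repression of VP16 activity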); conditions: CHO-S GAL4-VP16 luciferase reporter, at 3.98 µM, hits give high values
[14] = reduced OD of V66 E. coli with T4 gene 2 phage – absorbance, RecBCD inhibitor project, confirmation (AID 651982;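 active = mean inhibition over triplicates exceeding the hit threshold derived in the original primary screen, cut at about 11% in these data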); conditions: E. coli V66 + T4 2- phage, growth OD; at 11.9 µM; hits give high values
[15] = bacterial growth inhibition – absorbance, high throughput, counter-screen for RecBCD inhibitor project (AID 651983; in the data active = inhibition above about 20%;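 note: E. coli strain V66 grown with compound alone and no phage infection; 0% = bacteria with DMSO vehicle only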); conditions: E. coli viability, absorbance (OD) growth; at 11.9 µM; hits give high values
[16] = reduced optical density, T4-challenged addAB+ bacteria – absorbance, E. coli V3065, T4 phage, counter-screen for RecBCD inhibitor project, confirmation (AID 651984;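 active = mean inhibition above the solvent-only control wells' mean plus 3 SD, cut at about 22% in these data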;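 note: higher means less bacterial growth from phage killing when AddAB is blocked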); conditions: E. coli expressing H. pylori AddAB + T4 phage, OD growth; at 11.9 µM; hits give high values; gene 2 mutant T4, recBCD-deleted host
[17] = tested on: transactivating tegument protein VP16 (Human herpesvirus 1); assay: compounds suppressing VP16-driven luciferase signal – cell-based, luminescence, single concentration, counter-screen for SRC2 inhibitor project (AID 652007; in the data active = inhibition above about 36%); conditions: cell-based VP16 transactivation luciferase reporter, at 8.9 µM, hits give high values
[18] = target: Nuclear receptor coactivator 2 (Homo sapiens) (UniProt Q15596); assay: inhibition of GAL4-SRC2 driven luciferase expression – cell-based, luminescence, HEK293, triplicate, confirmation (AID 652008;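 active = mean inhibition above 46.5%, the solvent-only control mean plus 3 SD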;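 note: 0% = DMSO-treated cells and 100% = Gossypol at 36 µM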); conditions: HEK293 GAL4-SRC2 luciferase reporter, at 8.9 µM, hits give high values
[19] = target: (Lyso)-N-acylphosphatidylethanolamine lipase (Mus musculus) (UniProt Q8VD66); assay: mouse ABHD4 hydrolase blockers, triplicate – biochemical, fluorescence polarization, confirmation (AID 720658;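 active = mean inhibition across replicates above the hit cutoff set in the primary screen, cut at about 30% in these data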;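 note: 0% = wild-type ABHD4 with DMSO and 100% = catalytically dead S159A mutant with DMSO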); conditions: purified mABHD4, FP-Rh probe fluorescence polarization; at 8.92 µM; hits give high values
Chain of (Lyso)-N-acylphosphatidylethanolamine lipase (Mus musculus) (Q8VD66 whole entry, looked up): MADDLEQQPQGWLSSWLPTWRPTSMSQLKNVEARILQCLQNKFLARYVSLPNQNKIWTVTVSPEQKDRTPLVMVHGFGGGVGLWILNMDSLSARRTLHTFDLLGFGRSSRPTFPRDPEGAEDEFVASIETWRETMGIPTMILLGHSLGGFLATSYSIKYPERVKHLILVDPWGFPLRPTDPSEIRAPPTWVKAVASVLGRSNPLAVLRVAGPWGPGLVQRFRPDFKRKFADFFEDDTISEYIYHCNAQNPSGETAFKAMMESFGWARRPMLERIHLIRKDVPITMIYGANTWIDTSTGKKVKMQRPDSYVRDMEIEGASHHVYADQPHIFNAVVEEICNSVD

[20] = target: Platelet-activating factor acetylhydrolase (Homo sapiens) (UniProt Q13093); assay: inhibition of plasma PAF acetylhydrolase – biochemical, fluorescence polarization, human, confirmation (AID 463230); conditions: recombinant pPAFAH, FP-Rh probe fluorescence polarization; at 3.39 µM; hits give high values;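 note: 0% = enzyme with DMSO and 100% = wells lacking pPAFAH enzyme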
Chain of Platelet-activating factor acetylhydrolase (Homo sapiens) (Q13093 whole entry, looked up): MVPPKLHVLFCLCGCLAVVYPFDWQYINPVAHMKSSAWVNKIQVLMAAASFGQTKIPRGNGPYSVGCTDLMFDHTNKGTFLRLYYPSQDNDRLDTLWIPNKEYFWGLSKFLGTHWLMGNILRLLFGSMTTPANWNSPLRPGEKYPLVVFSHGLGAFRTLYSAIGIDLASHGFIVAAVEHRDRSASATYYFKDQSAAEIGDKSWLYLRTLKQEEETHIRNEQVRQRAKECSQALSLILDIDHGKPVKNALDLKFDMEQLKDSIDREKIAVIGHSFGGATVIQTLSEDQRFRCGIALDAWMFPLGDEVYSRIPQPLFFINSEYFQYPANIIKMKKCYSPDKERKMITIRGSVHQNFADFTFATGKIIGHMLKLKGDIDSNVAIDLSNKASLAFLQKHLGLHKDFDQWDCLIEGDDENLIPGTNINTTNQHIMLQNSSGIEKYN

[21] = target: Serine protease HTRA1 (Homo sapiens) (UniProt Q92743); assay: confirming inhibition of human HTRA1 – biochemical, fluorescence polarization, confirmation (AID 540248;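 active = mean inhibition over three repeats above a set limit taken from the earlier primary screen, cut at about 37% in these data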;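 note: 0% = HTRA1 with DMSO and 100% = wells lacking HTRA1; inhibitors block probe binding so polarization drops and inhibition rises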); conditions: recombinant HTRA1, FP-rhodamine activity-based probe, at 5.96 µM, hits give high values
[22] = target: Protein-arginine deiminase type-4 (Homo sapiens) (UniProt Q9UM07); assay: protein arginine deiminase 4 blockade, retest – biochemical, fluorescence polarization, confirmation (AID 488796;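 active = mean inhibition across replicates above the hit cutoff set by the earlier primary screen, cut at about 15% in these data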;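 note: inhibitors block active-site labeling by the probe so polarization falls; 0% = PAD4 with probe and DMSO and 100% = probe without PAD4 enzyme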); conditions: recombinant PAD4, RCA probe fluorescence polarization; at 6.36 µM; hits give high values
[23] = target: Insulin-degrading enzyme (Homo sapiens) (UniProt P14735); assay: cellular IDE Abeta-cleavage inhibition – fluorescence polarization, HEK cells, FAbetaB substrate, confirmation (AID 435028;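 active = mean inhibition across triplicate wells above the cutoff set by the earlier primary insulin-degrading enzyme screen, cut at about 16% in these data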;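 note: 0% = DMSO wells and 100% = 60 µM reference IDE inhibitor Ii1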); conditions: at 5.59 µM, hits give high values
[24] = HEK cell viability loss – luminescence, cytotoxicity control for IDE inhibitor project (AID 449730; in the data active = inhibition above about 22%;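 note: 0% = vehicle wells and 100% = reference cytotoxic drug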); conditions: HEK293 cytotoxicity, ATP luminescence; at 5.59 µM; hits give high values

## O=C1C(=O)N(CCN2CCOCC2)C(c2cccc(Cl)c2)/C1=C(/O)c1ccc2c(c1)OCO2 (centres undefined)
[1]
  activation (reported as inhibition): 32.8% (active)
[2]
  inhibition: 31.2% (active)

## CCCCCCCCCCOC(=O)Cn1c(COc2cccc(OC)c2)[n+](C)c2ccccc21
[3]
  activation: 12%
[4]
  activation: 14.7%

## CN(C)CCCN(C(=O)c1ccc(S(=O)(=O)N2CCCCCC2)cc1)c1nc2ccc(Br)cc2s1
[3]
  activation: 6.69%
[4]
  activation: 11.3%

## COc1cc2[nH]c(=S)n(Cc3ccc(C)o3)c(=O)c2cc1OC
[1]
  activation (reported as inhibition): -5.72%
[2]
  inhibition: -2.05%

## Cc1nn(-c2ccccc2)c(C)c1NC(=O)CCl
[5]
  inhibition: 83.7% (active)
[6]
  inhibition: 28.1% (active)
[7]
  inhibition: 35.5%
[8]
  inhibition: 61.1% (active)
[9]
  inhibition: -83.9%

## Cc1cc(S(=O)(=O)c2cc3ccc(O)c(C)c3oc2=O)ccc1F
[10]
  inhibition: -24%
[11]
  inhibition: -0.08%

## CN(C)S(=O)(=O)c1ccc(Oc2ccc(S(=O)(=O)N(C)C)cc2)cc1
[12]
  inhibition: 71.8% (active)
[13]
  inhibition: 31.9%

## COc1ccc(NS(=O)(=O)c2ccc(Oc3c(C#N)cccc3C#N)cc2)cc1
[12]
  inhibition: 94.9% (active)
[13]
  inhibition: 88% (active)

## CCOc1ccc(Cn2nnc(C(=O)Nc3ccc(OC)cc3OC)c2N)cc1
[14]
  inhibition: -0.29%
[15]
  inhibition: -0.35%
[16]
  inhibition: -1.47%

## CCc1ccc(-c2nn(-c3ccccc3)cc2CSC(=N)N)cc1
[17]
  inhibition: -13.8%
[18]
  inhibition: -7.64%
[19]
  inhibition: 43.6% (active)

## O=C(N/N=C/c1cccnc1)c1cc2ccccc2cc1O
[20]
  inhibition: 5.94%
[21]
  inhibition: 13.8%

## COC(=O)c1cc(S(=O)(=O)Nc2ccc(C)c(F)c2)c[nH]1
[20]
  inhibition: 24.1%

## Cc1cc(C(=O)CSc2nc(N)cc(=O)[nH]2)c(C)n1CCc1ccc(Cl)cc1
[20]
  inhibition: 74.3% (active)
[22]
  inhibition: 13.4%

## COc1ccc(C(=O)NC(=S)Nc2ccccc2N2CCN(S(C)(=O)=O)CC2)cc1OC
[20]
  inhibition: -1.51%

## CC1(OC(=O)C2CCCC2)C(=O)C=C2C=C(c3ccc(C#N)cc3)OC=C2C1=O (centres undefined)
[20]
  inhibition: 53.2% (active)

## COC(=O)c1ccc(C(NC(=O)OCc2ccccc2)/C(C)=C/[C@@H](C)C(=O)NCc2ccc(OC)c(OC)c2)cc1 (some centres undefined)
[20]
  inhibition: 36% (active)

## N#C/C(=C\c1ccc(O)c(O)c1)C(=O)NCc1ccccc1
[23]
  inhibition: 43.1% (active)
[24]
  inhibition: 6.24%
[21]
  inhibition: 84.8% (active)
[19]
  inhibition: 30.8% (active)

## O=C(CCC1CCCCC1)Nc1cc(C(F)(F)F)ccc1N1CCOCC1
[20]
  inhibition: 6.87%

## OC(CNCC1CCCO1)Cn1c2ccc(Br)cc2c2cc(Br)ccc21 (centres undefined)
[20]
  inhibition: 37.2% (active)
